About 770 (37%) of roughly 2,100 compounds were called active. Some of the results follow. Unmarked numbers belong to inactive results.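 Rule for the calls: active = by-eye trace score of 1 for enhancers or -1 for inhibitors, so actives lie on both sides (some results past the limit were not filed as active); inactive = score 0, or 3 fluorescent, or 4 baseline rise.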

For the test, the target named is G protein-activated inward rectifier potassium channel 2 (Homo sapiens) + G protein-activated inward rectifier potassium channel 1 (Homo sapiens) (UniProt P48051+P48549). Description: GIRK1/2 thallium flux modulators, retest, confirmation, cell-based, HEK293 rmGlu8/hGIRK1/2, FluoZin-2 (AID 623911). To be noted: HEK293 rmGlu8/hGIRK1/2, thallium flux FluoZin-2; actives lie on both sides; glutamate co-added at its EC20 level.
G protein-activated inward rectifier potassium channel 2 (Homo sapiens) + G protein-activated inward rectifier potassium channel 1 (Homo sapiens), sequence (P48051 whole entry, looked up): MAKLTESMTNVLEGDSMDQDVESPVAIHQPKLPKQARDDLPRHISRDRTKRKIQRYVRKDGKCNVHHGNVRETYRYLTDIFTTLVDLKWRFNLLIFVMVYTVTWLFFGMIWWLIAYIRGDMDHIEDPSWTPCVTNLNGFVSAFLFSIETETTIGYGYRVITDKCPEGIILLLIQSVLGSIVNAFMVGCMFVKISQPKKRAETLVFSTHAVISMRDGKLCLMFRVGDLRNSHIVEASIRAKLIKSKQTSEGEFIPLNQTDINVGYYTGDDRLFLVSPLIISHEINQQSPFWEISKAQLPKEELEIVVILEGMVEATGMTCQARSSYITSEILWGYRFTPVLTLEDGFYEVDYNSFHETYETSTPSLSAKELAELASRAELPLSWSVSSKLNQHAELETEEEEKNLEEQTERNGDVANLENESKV
G protein-activated inward rectifier potassium channel 2 (Homo sapiens) + G protein-activated inward rectifier potassium channel 1 (Homo sapiens), sequence (P48549 whole entry, looked up): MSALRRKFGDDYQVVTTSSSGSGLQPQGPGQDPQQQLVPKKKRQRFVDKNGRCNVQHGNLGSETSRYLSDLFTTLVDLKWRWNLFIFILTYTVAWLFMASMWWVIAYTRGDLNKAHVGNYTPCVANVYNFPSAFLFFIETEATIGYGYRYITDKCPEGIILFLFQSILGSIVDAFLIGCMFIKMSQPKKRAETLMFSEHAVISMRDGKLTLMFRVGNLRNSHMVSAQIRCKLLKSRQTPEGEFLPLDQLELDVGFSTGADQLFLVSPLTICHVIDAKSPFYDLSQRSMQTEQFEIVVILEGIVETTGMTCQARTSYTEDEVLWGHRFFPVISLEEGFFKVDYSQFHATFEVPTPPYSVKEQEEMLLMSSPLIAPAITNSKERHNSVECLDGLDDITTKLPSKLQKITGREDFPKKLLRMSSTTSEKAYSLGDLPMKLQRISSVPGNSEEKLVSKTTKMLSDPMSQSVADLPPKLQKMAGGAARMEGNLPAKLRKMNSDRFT
On to `CCOc1ccc(-n2c(SCc3nc(-c4cccs4)no3)nnc2-c2ccncc2)cc1`, for which the manual score was 0. On to `CC(C)CNC(=S)NC(=O)c1ccc(Cl)cc1Cl`, for which the manual score is 1 (active).

As to `Cc1ccc(Nc2n[nH]c(C)c2[N+](=O)[O-])cc1C`, the manual score was -0.5. The result for `CCC1Oc2ccc(C)cc2N(CC(=O)N(Cc2ccc(C)o2)C2CCCC2)C1=O` (stereo not drawn) reads -1 (active); that for `CC(C)OCCCNC(=O)c1cccc(NC(=O)c2ccccc2)c1`, 0. Under `O=C(NCc1ccccc1)C(=O)Nc1nc(C23CC4CC(CC(C4)C2)C3)cs1` stands 0; under `Cc1ccccc1CNC(=O)Nc1cccs1`, 1 (active). For the compound `CC(C)NC(=S)N/N=C/c1cc(Br)ccc1O`, the manual score was 0. The result for `O=C(COC(=O)C1CC(=O)N(Cc2ccccc2)C1)Nc1ccc2c(c1)OCO2` (stereo not drawn) reads 0; that for `COC(=O)CSc1nc2ncccc2[nH]1`, 0; that for `Cc1cc(C)c2oc(-c3ccc(C)c(NC(=S)NC(=O)c4cccs4)c3)nc2c1`, 0.

On to `Cc1cccc(S(=O)(=O)Nc2cccc3c2C(=O)c2ccccc2-3)c1`, for which the manual score is 0. Under `C/C(=N\NC(=O)COc1ccc(C)cc1C(C)C)c1ccc(-n2ccnc2)cc1` stands -1 (active). `CCOC(=O)c1cccc(NC(=O)CSc2nnc(-c3cccnc3)n2C)c1`: the manual score was 0. With `COc1ccccc1NC(=S)NCCc1ccc(Cl)cc1`, the manual score is 0. Regarding `CCCCN(CCCC)C(=S)NC(=O)C(C)(C)C`, the manual score is 1 (active). As to `CCOc1ccccc1C1CC(=O)NC(SCC)=C1C#N` (stereo not drawn), the manual score is 0. The result for `Oc1cccc(NC(=S)Nc2ccc(SC(F)F)cc2)c1` reads 1 (active); that for `COC(=O)COc1ccc(S(=O)(=O)Nc2ccccc2C(=O)OC)cc1`, 0. Under `CCOC(=O)c1ccc(NC(=O)N2CCN(Cc3cccc(F)c3)CC2)cc1` stands -1 (active). For the compound `CC1=C(n2nnc3ccccc32)C(c2ccccc2)C(C#N)=C(N)O1` (stereo not drawn), the manual score was 0. In the case of `Cc1ccc(/C=N/Nc2nc(Cl)c(Cl)cc2Cl)s1`, the manual score is 0. The result for `C=CCNC(=S)Nc1nc2c(cc1C(=O)OCC)CCCC2` reads 1 (active); that for `CCCc1nnc2n1N=C(c1ccc(OC)c(OC)c1)CS2`, 0.

In the case of `C=CCN(CC=C)S(=O)(=O)c1ccc(NC(=S)NC(=O)c2ccco2)cc1`, the manual score is 0. Under `FC(F)(F)c1cnc(NNC(=S)Nc2ccccc2Cl)c(Cl)c1` stands 1 (active). Under `CCOC(=O)Cn1c(=N)n(Cc2ccccc2F)c2ccccc21` stands -1 (active); under `COC(=O)c1c(NS(=O)(=O)Cc2ccccc2)sc2c1CCCC2`, 1 (active).

The values above are taken from PubChem BioAssay AID623911 (Vanderbilt High Throughput Screening Facility, 2012).
